In paper PMC7862700, “An all-to-all approach to the identification of sequence-specific readers for epigenetic DNA modifications on cytosine”:

Tests used:
Experiment in all cases: DAPPL (digital affinity profiling via proximity ligation, sequencing); 10 mM Tris-HCl pH 7.5, 50 mM NaCl, 1 mM DTT, 4% glycerol, room temperature, 30 min; GST-TFs on glutathione beads, 16-mer random dsDNA library, 0.1% formaldehyde crosslink after washing; high values mean tight binding
[1] = biological target: T1, FEV (Homo sapiens, UniProt Q99581 1-238); details: protein: recombinant; tags: N-terminal GST; dsDNA, one strand shown
T1 sequence: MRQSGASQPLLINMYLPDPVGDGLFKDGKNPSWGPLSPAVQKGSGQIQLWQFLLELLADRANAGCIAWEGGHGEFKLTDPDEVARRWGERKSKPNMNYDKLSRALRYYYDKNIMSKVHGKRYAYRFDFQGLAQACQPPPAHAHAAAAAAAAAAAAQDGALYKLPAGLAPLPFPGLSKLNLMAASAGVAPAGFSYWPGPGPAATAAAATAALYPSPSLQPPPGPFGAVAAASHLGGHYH
How it was run: (§1)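 In yeast, human transcription factors were expressed with a GST fusion, then pulled down on glutathione beads and given DNA barcodes. Pooled with a tag-only sample, they were exposed to 200 nmole of a 16-mer random double-stranded DNA library (Tris/NaCl/DTT/glycerol buffer, room temperature, 30 min), washed, crosslinked with 0.1% formaldehyde, proximity-ligated using BsaI/T4 ligase for 1 h at 37 °C, PCR-amplified and read on an Illumina NextSeq500. Each hexamer's frequency of reads for a factor, divided by the matching frequency for the tag-only sample, gives the binding signal.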

[2] = biological target: ETV5 (Homo sapiens, UniProt P41161 1-510); details: protein: recombinant; tags: N-terminal GST; dsDNA, one strand shown
How it was run: as §1

[3] = biological target: HSF1 (Homo sapiens, UniProt Q00613 1-529); details: protein: recombinant; tags: N-terminal GST; chain copies: 3; dsDNA, one strand shown
How it was run: as §1

[4] = biological target: T2, SPIC (Homo sapiens, UniProt Q8N5J4 1-248); details: protein: recombinant; tags: N-terminal GST; dsDNA, one strand shown
T2 sequence: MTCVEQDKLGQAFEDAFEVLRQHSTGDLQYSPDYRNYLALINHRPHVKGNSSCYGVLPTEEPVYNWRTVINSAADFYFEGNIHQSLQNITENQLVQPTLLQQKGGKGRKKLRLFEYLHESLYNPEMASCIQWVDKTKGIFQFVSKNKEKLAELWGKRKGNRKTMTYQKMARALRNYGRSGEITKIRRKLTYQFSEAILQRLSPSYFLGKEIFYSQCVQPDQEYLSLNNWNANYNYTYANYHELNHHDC
How it was run: as §1

[5] = biological target: ELF4 (Homo sapiens, UniProt Q99607 1-663); details: protein: recombinant; tags: N-terminal GST; dsDNA, one strand shown
How it was run: as §1

[6] = biological target: T3, ELK4 (Homo sapiens, UniProt P28324-2 1-405); details: protein: recombinant; tags: N-terminal GST; dsDNA, one strand shown
T3 sequence: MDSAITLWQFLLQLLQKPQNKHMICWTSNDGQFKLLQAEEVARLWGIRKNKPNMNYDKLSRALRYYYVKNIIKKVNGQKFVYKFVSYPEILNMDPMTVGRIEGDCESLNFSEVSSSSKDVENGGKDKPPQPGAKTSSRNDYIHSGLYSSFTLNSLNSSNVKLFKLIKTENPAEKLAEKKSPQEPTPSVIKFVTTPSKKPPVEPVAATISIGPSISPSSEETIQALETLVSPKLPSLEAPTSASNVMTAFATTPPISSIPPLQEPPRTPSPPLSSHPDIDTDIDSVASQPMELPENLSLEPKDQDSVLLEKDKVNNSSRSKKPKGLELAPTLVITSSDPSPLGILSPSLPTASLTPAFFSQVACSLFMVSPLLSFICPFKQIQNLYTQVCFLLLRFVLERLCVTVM
How it was run: as §1

[7] = biological target: T4, ETV2 (Homo sapiens, UniProt O00321 1-342); details: protein: recombinant; tags: N-terminal GST; dsDNA, one strand shown
T4 sequence: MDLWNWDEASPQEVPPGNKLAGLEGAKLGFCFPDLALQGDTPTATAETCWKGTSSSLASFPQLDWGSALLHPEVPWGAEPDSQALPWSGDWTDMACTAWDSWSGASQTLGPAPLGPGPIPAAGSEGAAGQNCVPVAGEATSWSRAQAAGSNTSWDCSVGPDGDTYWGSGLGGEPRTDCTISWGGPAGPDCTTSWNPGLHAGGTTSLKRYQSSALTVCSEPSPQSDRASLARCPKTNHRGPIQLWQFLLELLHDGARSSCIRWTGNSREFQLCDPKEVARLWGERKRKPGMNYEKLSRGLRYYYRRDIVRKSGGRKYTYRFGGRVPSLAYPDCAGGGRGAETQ
How it was run: as §1

[8] = biological target: T5, ELF3 (Homo sapiens, UniProt P78545 1-371); details: protein: recombinant; tags: N-terminal GST; dsDNA, one strand shown
T5 sequence: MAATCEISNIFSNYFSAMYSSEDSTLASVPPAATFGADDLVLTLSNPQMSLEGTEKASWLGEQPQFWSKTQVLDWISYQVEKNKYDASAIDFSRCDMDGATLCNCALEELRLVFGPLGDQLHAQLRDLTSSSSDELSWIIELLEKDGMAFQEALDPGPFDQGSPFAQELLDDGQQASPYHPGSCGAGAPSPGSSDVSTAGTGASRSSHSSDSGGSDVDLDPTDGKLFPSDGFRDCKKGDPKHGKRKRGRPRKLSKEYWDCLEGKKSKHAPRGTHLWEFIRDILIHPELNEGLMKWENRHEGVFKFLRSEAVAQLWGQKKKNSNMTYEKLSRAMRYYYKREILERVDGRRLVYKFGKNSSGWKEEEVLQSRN
How it was run: as §1

[9] = biological target: CRX (Homo sapiens, UniProt O43186 1-299); details: protein: recombinant; tags: N-terminal GST; dsDNA, one strand shown
How it was run: as §1

[10] = biological target: ETV1 (Homo sapiens, UniProt P50549 1-477); details: protein: recombinant; tags: N-terminal GST; dsDNA, one strand shown
How it was run: as §1

[11] = biological target: T6, ERF (Homo sapiens, UniProt P50548 1-548); details: protein: recombinant; tags: N-terminal GST; dsDNA, one strand shown
T6 sequence: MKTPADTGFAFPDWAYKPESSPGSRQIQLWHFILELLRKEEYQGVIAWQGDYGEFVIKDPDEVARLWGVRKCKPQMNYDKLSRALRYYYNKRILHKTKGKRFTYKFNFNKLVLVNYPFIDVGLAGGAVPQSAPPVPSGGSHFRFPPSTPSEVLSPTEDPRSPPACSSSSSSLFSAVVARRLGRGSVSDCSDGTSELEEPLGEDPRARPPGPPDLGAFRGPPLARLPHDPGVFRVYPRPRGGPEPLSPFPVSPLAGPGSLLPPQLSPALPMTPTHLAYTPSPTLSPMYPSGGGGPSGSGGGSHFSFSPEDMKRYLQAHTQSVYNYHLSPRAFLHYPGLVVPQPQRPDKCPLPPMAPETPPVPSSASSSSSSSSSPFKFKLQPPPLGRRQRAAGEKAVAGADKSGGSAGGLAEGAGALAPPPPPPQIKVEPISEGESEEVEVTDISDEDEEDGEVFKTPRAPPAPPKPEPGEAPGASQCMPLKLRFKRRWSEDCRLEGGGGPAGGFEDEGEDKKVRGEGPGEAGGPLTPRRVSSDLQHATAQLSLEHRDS
How it was run: as §1

[12] = biological target: T7, ETV3L (Homo sapiens, UniProt Q6ZN32 1-361); details: protein: recombinant; tags: N-terminal GST; dsDNA, one strand shown
T7 sequence: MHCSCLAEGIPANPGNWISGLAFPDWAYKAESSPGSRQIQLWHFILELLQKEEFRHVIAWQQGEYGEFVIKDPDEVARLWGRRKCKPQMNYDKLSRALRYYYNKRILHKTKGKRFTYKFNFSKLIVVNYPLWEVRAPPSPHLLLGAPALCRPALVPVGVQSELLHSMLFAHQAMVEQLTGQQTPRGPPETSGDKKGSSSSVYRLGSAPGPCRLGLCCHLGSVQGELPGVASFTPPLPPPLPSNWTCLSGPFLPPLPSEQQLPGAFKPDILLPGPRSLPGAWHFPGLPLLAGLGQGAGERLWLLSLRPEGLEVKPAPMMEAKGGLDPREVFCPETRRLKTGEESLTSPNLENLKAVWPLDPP
How it was run: as §1

[13] = biological target: T8, ETS2 (Homo sapiens, UniProt P15036 1-469); details: protein: recombinant; tags: N-terminal GST; dsDNA, one strand shown
T8 sequence: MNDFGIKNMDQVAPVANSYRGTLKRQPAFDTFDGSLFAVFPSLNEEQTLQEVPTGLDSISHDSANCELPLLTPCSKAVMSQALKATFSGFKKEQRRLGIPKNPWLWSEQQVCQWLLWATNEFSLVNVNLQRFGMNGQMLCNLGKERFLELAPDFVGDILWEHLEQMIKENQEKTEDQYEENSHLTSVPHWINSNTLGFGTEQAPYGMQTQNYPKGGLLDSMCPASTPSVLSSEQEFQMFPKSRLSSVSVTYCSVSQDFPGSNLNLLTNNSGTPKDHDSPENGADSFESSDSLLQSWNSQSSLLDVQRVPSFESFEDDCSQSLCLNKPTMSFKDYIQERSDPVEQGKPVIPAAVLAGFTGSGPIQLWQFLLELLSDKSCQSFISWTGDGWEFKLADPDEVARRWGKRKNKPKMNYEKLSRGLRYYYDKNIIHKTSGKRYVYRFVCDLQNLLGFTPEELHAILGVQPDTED
How it was run: as §1

[14] = biological target: T9, SPDEF (Homo sapiens, UniProt O95238 1-335); details: protein: recombinant; tags: N-terminal GST; dsDNA, one strand shown
T9 sequence: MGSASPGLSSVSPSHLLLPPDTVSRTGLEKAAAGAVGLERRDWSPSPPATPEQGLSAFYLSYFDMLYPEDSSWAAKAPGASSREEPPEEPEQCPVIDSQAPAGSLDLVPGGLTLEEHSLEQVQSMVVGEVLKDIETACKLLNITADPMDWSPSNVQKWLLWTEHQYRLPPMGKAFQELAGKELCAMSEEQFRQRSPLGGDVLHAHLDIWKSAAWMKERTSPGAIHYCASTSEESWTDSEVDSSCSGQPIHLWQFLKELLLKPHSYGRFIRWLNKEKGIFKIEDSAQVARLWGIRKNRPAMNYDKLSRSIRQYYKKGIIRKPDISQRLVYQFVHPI
How it was run: as §1

[15] = biological target: T10, ETV7 (Homo sapiens, UniProt Q9Y603 1-341); details: protein: recombinant; tags: N-terminal GST; dsDNA, one strand shown
T10 sequence: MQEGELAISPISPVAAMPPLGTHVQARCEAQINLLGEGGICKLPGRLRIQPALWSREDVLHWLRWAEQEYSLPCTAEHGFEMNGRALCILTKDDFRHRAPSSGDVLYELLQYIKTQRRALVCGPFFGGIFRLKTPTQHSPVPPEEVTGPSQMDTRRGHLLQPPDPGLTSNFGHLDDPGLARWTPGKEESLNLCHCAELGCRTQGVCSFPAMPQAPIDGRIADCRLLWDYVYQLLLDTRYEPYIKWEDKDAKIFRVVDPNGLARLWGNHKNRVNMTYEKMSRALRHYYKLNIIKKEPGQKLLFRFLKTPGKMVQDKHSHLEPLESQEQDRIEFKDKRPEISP
How it was run: as §1

[16] = biological target: T11, ELF5 (Homo sapiens, UniProt Q9UKW6-2 1-255); details: protein: recombinant; tags: N-terminal GST; dsDNA, one strand shown
T11 sequence: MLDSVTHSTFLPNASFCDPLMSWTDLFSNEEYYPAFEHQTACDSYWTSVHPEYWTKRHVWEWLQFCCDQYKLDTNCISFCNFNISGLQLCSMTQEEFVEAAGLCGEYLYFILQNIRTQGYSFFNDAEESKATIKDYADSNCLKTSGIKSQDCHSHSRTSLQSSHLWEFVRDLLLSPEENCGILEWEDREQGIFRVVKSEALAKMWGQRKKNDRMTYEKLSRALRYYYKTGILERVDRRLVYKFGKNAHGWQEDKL
How it was run: as §1

[17] = biological target: T12, ETV3 (Homo sapiens, UniProt P41162-2 1-143); details: protein: recombinant; tags: N-terminal GST; dsDNA, one strand shown
T12 sequence: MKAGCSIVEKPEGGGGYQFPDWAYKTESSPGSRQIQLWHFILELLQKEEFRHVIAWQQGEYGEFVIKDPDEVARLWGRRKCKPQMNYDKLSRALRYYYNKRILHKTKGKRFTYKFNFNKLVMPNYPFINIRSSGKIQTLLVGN
How it was run: as §1

[18] = biological target: ETV6 (Homo sapiens, UniProt P41212 1-452); details: protein: recombinant; tags: N-terminal GST; dsDNA, one strand shown
How it was run: as §1

ETV6, sequence (P41212 whole entry): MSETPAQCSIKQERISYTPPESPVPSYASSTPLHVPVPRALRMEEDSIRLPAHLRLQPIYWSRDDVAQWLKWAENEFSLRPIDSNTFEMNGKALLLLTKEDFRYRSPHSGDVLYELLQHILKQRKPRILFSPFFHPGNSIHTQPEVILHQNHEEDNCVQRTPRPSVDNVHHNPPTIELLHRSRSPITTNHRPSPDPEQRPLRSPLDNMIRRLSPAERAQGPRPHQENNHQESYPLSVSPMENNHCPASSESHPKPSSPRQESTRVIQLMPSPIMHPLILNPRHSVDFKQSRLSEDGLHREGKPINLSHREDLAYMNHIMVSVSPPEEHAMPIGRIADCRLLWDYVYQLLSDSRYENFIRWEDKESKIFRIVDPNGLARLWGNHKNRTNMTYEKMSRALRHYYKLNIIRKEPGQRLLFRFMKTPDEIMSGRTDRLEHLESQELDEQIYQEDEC
ETV5, sequence (P41161 whole entry): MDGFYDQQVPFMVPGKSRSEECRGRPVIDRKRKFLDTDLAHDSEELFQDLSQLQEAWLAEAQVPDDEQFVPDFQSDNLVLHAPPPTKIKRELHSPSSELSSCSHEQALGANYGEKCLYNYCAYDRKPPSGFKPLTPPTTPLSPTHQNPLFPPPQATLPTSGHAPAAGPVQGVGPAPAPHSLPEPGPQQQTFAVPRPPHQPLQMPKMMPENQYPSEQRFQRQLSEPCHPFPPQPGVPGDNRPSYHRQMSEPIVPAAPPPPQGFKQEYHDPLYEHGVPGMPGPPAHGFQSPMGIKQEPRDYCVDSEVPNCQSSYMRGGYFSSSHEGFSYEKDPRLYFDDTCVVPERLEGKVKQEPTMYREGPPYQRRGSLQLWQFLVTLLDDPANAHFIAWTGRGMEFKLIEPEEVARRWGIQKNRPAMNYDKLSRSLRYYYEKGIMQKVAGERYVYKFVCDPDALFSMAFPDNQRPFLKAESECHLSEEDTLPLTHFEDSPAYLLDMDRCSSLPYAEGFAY
ELF4, sequence (Q99607 whole entry): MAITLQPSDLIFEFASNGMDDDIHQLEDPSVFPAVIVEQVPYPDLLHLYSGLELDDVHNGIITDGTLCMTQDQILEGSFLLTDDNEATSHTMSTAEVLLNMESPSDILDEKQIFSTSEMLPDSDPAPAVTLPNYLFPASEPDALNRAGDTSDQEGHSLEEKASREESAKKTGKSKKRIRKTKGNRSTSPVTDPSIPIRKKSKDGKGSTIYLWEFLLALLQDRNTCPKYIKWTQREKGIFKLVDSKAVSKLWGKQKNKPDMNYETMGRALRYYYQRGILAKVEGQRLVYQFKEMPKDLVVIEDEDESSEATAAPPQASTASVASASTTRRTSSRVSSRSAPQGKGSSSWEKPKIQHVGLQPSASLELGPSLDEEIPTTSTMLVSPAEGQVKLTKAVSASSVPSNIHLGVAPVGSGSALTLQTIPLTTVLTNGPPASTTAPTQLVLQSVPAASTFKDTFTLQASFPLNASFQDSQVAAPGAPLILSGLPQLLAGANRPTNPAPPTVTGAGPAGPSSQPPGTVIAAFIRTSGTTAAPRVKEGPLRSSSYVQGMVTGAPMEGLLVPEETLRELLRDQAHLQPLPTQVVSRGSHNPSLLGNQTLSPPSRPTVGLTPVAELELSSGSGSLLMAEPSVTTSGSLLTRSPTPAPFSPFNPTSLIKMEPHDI
ETV1, sequence (P50549 whole entry): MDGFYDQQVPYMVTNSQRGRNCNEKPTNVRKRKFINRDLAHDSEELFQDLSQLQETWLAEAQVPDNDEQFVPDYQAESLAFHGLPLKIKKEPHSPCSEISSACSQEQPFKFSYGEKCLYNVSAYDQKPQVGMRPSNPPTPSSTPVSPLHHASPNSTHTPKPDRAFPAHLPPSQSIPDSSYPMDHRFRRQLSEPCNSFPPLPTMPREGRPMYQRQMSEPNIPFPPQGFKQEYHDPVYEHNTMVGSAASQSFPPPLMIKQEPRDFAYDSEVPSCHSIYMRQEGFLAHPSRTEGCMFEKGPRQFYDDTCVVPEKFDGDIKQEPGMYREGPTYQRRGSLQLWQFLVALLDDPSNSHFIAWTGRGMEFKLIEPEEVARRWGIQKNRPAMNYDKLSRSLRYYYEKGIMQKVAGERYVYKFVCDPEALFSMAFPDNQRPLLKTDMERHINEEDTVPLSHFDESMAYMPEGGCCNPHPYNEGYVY
HSF1, sequence (Q00613 whole entry): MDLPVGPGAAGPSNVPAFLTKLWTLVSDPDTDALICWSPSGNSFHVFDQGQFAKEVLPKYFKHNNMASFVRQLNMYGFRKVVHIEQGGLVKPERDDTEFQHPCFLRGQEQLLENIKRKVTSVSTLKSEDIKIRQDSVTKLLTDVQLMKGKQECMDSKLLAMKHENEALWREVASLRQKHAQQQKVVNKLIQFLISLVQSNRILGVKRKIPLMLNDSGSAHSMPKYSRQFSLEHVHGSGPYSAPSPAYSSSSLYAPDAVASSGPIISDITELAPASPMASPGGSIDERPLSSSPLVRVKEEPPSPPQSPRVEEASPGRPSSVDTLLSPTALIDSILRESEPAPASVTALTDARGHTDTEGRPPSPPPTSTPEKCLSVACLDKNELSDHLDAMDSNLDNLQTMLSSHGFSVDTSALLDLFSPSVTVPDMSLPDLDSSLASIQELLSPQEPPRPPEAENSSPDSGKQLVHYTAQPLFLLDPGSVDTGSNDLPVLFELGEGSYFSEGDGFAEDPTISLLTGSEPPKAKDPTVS
CRX, sequence (O43186 whole entry): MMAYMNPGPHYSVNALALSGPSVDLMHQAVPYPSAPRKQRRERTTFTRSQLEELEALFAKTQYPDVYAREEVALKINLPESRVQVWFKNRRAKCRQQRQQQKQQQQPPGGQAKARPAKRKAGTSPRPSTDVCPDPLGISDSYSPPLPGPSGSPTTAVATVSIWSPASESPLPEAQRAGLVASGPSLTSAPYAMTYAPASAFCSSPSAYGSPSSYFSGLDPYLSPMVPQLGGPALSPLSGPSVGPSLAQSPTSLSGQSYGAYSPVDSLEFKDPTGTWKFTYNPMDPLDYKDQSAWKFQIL

## ATCTGT
[1]
  binding signal: 1.22 fold enrichment (6-mer frequency, TF over GST control)
[2]
  binding signal: 1.07 fold enrichment (6-mer frequency, TF over GST control)
[3]
  binding signal: 1.26 fold enrichment (6-mer frequency, TF over GST control)
[4]
  binding signal: 1.19 fold enrichment (6-mer frequency, TF over GST control)
[5]
  binding signal: 1.21 fold enrichment (6-mer frequency, TF over GST control)
[6]
  binding signal: 1.1 fold enrichment (6-mer frequency, TF over GST control)
[7]
  binding signal: 1.19 fold enrichment (6-mer frequency, TF over GST control)
[8]
  binding signal: 1.17 fold enrichment (6-mer frequency, TF over GST control)
[9]
  binding signal: 1.45 fold enrichment (6-mer frequency, TF over GST control)
[10]
  binding signal: 1.26 fold enrichment (6-mer frequency, TF over GST control)
[11]
  binding signal: 1.21 fold enrichment (6-mer frequency, TF over GST control)
[12]
  binding signal: 1.2 fold enrichment (6-mer frequency, TF over GST control)
[13]
  binding signal: 1.22 fold enrichment (6-mer frequency, TF over GST control)
[14]
  binding signal: 1.17 fold enrichment (6-mer frequency, TF over GST control)
[15]
  binding signal: 1.21 fold enrichment (6-mer frequency, TF over GST control)
[16]
  binding signal: 1.2 fold enrichment (6-mer frequency, TF over GST control)
[17]
  binding signal: 1.11 fold enrichment (6-mer frequency, TF over GST control)
[18]
  binding signal: 1.12 fold enrichment (6-mer frequency, TF over GST control)
